According to the supplement of paper PMC6555819:

Experiments:
Experiment in all cases: PBM binding z-score (relative to random genomic background probes); higher = stronger binding; sequences stand for … in GC…GCGATTGACAGCGTAGAATGAAGG
[1] = test system: PPARg:RXRa DBDmut IVT, anti-RXR (DBD mutation: RXRa K156A/R161A, NR concentration 270 nM, RXRa partner concentration 90 nM)
How it was run: (§1)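 Regression normalization was applied to scanned fluorescence from custom Agilent 4×180K protein-binding microarrays. Before scanning, arrays were incubated 1 h with ligand-free nuclear receptor dimers, and binding was detected with antibodies against each partner (one per run). Binding z-scores use the random background probes as reference.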

[2] = test system: PPARg:RXRa IVT, anti-PPARg (NR concentration 270 nM, RXRa partner concentration 90 nM)
How it was run: as §1

[3] = test system: PPARg DBDmut:RXRa IVT, anti-PPARg (DBD mutation: PPARg1 K132A/R137A, NR concentration 270 nM, RXRa partner concentration 90 nM)
How it was run: as §1

[4] = test system: PPARg DBDmut IVT, anti-PPARg (DBD mutation: PPARg1 K132A/R137A, NR concentration 270 nM)
How it was run: as §1

[5] = test system: PPARg homodimer (NR concentration 180 nM)
How it was run: as §1

[6] = test system: PXR:RXRa (NR concentration 270 nM, RXRa partner concentration 90 nM)
How it was run: as §1

[7] = test system: PXR homodimer (NR concentration 270 nM)
How it was run: as §1

[8] = test system: RARa:RXR (NR concentration 270 nM, RXRa partner concentration 90 nM)
How it was run: as §1

[9] = test system: RARa homodimer (NR concentration 270 nM)
How it was run: as §1

[10] = test system: RARb:RXRa (NR concentration 270 nM, RXRa partner concentration 90 nM)
How it was run: as §1

TAGCCTAGGACAGATCGGGCCAGTATACGCTATA
PBM binding z-score [1]: -0.993
PBM binding z-score [2]: -0.151
PBM binding z-score [3]: -0.673
PBM binding z-score [4]: 0.0562
PBM binding z-score [5]: -1.15
PBM binding z-score [6]: -0.732
PBM binding z-score [7]: -0.768
PBM binding z-score [8]: -0.695
PBM binding z-score [9]: -1.42
PBM binding z-score [10]: -0.928

ATATGTAGGTTAGCTGGGGTCATCCAGACTAGGC
PBM binding z-score [1]: 6.84
PBM binding z-score [2]: 6.06
PBM binding z-score [3]: 1.71
PBM binding z-score [4]: 0.818
PBM binding z-score [5]: 2.58
PBM binding z-score [6]: 6.14
PBM binding z-score [7]: 1.99
PBM binding z-score [8]: 5.79
PBM binding z-score [9]: 1.43
PBM binding z-score [10]: 3.34

GATACAGGGTCGAGGCCAGAGTACGCGTATTGAT
PBM binding z-score [1]: -0.175
PBM binding z-score [2]: 0.711
PBM binding z-score [3]: -0.769
PBM binding z-score [4]: -0.92
PBM binding z-score [5]: 0.109
PBM binding z-score [6]: 0.68
PBM binding z-score [7]: -0.735
PBM binding z-score [8]: 1.37
PBM binding z-score [9]: -0.498
PBM binding z-score [10]: 1.91

CCTACTGGGCCAAAGTTCATTGATTCCAATGCTC
PBM binding z-score [1]: 4.73
PBM binding z-score [2]: 6.06
PBM binding z-score [3]: -0.1
PBM binding z-score [4]: -0.115
PBM binding z-score [5]: 4.94
PBM binding z-score [6]: 4.5
PBM binding z-score [7]: 8.31
PBM binding z-score [8]: 2.99
PBM binding z-score [9]: 0.508
PBM binding z-score [10]: 3.13

TCTATTAGGTGAAGGGCAACCGACGAGTCCGTTT
PBM binding z-score [1]: 5.49
PBM binding z-score [2]: 4.75
PBM binding z-score [3]: 1.19
PBM binding z-score [4]: 0.901
PBM binding z-score [5]: 1.58
PBM binding z-score [6]: 0.47
PBM binding z-score [7]: 0.805
PBM binding z-score [8]: 0.687
PBM binding z-score [9]: 0.733
PBM binding z-score [10]: 2

TCTTGTAGAACAAGCAGGTTAAGAAAGCCTGAGT
PBM binding z-score [1]: 1.62
PBM binding z-score [2]: 0.593
PBM binding z-score [3]: 0.632
PBM binding z-score [4]: -0.0834
PBM binding z-score [5]: -0.0982
PBM binding z-score [6]: 0.365
PBM binding z-score [7]: 0.0921
PBM binding z-score [8]: 0.607
PBM binding z-score [9]: -0.498
PBM binding z-score [10]: 0.0626

TTACCAAGGCGAAAGGTCGTTGATGCACGCCTTG
PBM binding z-score [1]: 0.0972
PBM binding z-score [2]: 2.19
PBM binding z-score [3]: -0.305
PBM binding z-score [4]: -0.595
PBM binding z-score [5]: 0.815
PBM binding z-score [6]: 1.96
PBM binding z-score [7]: -0.0871
PBM binding z-score [8]: 2.49
PBM binding z-score [9]: 0.25
PBM binding z-score [10]: 1.83

TCTTGTAGCTCAATAGAGGTTAAGAAAGTGCGCT
PBM binding z-score [1]: 0.915
PBM binding z-score [2]: 0.506
PBM binding z-score [3]: 0.592
PBM binding z-score [4]: 0.551
PBM binding z-score [5]: -0.185
PBM binding z-score [6]: 2.46
PBM binding z-score [7]: -0.163
PBM binding z-score [8]: 1.28
PBM binding z-score [9]: -0.147
PBM binding z-score [10]: 0.573

TCTAGTTGGTCAAAGGTCACAGACTCGAAATGCG
PBM binding z-score [1]: 3.8
PBM binding z-score [2]: 6.51
PBM binding z-score [3]: 1.4
PBM binding z-score [4]: 1.43
PBM binding z-score [5]: 5.86
PBM binding z-score [6]: 6.19
PBM binding z-score [7]: 1.54
PBM binding z-score [8]: 7.67
PBM binding z-score [9]: 3.5
PBM binding z-score [10]: 5.12

TGTTGTAGATCAACAGGAGGTTAAGAAAGATCGA
PBM binding z-score [1]: -0.279
PBM binding z-score [2]: 0.51
PBM binding z-score [3]: 0.32
PBM binding z-score [4]: 0.601
PBM binding z-score [5]: 0.107
PBM binding z-score [6]: 0.714
PBM binding z-score [7]: -0.0905
PBM binding z-score [8]: 0.912
PBM binding z-score [9]: -0.122
PBM binding z-score [10]: 0.386

TCTCGGAGGACATGAAAGGTCAGAGCTCGACATC
PBM binding z-score [1]: 2.04
PBM binding z-score [2]: 1.1
PBM binding z-score [3]: -0.0886
PBM binding z-score [4]: -0.561
PBM binding z-score [5]: 2.54
PBM binding z-score [6]: 3.59
PBM binding z-score [7]: 0.0503
PBM binding z-score [8]: 3.72
PBM binding z-score [9]: 0.458
PBM binding z-score [10]: 3.99

CCAGACAGGGGAAAGGTAACTCAGTCTGGTACGC
PBM binding z-score [1]: -0.0945
PBM binding z-score [2]: 0.279
PBM binding z-score [3]: -0.482
PBM binding z-score [4]: -1.01
PBM binding z-score [5]: 0.356
PBM binding z-score [6]: 0.0184
PBM binding z-score [7]: -0.106
PBM binding z-score [8]: 0.15
PBM binding z-score [9]: -0.374
PBM binding z-score [10]: 0.202

TCTAGTTGGTCAACGGTCACACACTCGAAATGCG
PBM binding z-score [1]: 2.4
PBM binding z-score [2]: 2.99
PBM binding z-score [3]: 0.499
PBM binding z-score [4]: 0.932
PBM binding z-score [5]: 1.48
PBM binding z-score [6]: 0.697
PBM binding z-score [7]: 0.127
PBM binding z-score [8]: 0.78
PBM binding z-score [9]: 1.23
PBM binding z-score [10]: 2.31

TCTGCTAGGTCAACGATGGTCAGCTAATCTGCTA
PBM binding z-score [1]: 4.23
PBM binding z-score [2]: 4.22
PBM binding z-score [3]: 0.762
PBM binding z-score [4]: 0.898
PBM binding z-score [5]: 1.44
PBM binding z-score [6]: 1.67
PBM binding z-score [7]: -0.856
PBM binding z-score [8]: 2.46
PBM binding z-score [9]: -0.93
PBM binding z-score [10]: 4.01

CAAACTAGGACAAGGTCAAAGTCGGTTTGTGCCA
PBM binding z-score [1]: 5.64
PBM binding z-score [2]: 5.61
PBM binding z-score [3]: 1.68
PBM binding z-score [4]: 1.21
PBM binding z-score [5]: 2.27
PBM binding z-score [6]: 4.44
PBM binding z-score [7]: 1.41
PBM binding z-score [8]: 4.44
PBM binding z-score [9]: 0.511
PBM binding z-score [10]: 3.83

ATCTCTAGGTAAACATAGTTCAGTGAATGCAAAT
PBM binding z-score [1]: 2.31
PBM binding z-score [2]: 2.59
PBM binding z-score [3]: 0.983
PBM binding z-score [4]: 1.45
PBM binding z-score [5]: 1.28
PBM binding z-score [6]: 1.35
PBM binding z-score [7]: 0.955
PBM binding z-score [8]: 0.73
PBM binding z-score [9]: 1.3
PBM binding z-score [10]: 1.01

AGTCAAAGTTCAGAACGAGGTAACGTAAAGCACG
PBM binding z-score [1]: 0.0651
PBM binding z-score [2]: 2.1
PBM binding z-score [3]: 0.709
PBM binding z-score [4]: 0.236
PBM binding z-score [5]: 1.58
PBM binding z-score [6]: 3.14
PBM binding z-score [7]: 1.5
PBM binding z-score [8]: 2.94
PBM binding z-score [9]: 0.271
PBM binding z-score [10]: 4.01

CGAACTAGGTCAAGGACAGTGCATCTCCGCACGC
PBM binding z-score [1]: 8.15
PBM binding z-score [2]: 8.09
PBM binding z-score [3]: 1.65
PBM binding z-score [4]: 0.963
PBM binding z-score [5]: 1.3
PBM binding z-score [6]: 2.24
PBM binding z-score [7]: 0.348
PBM binding z-score [8]: 1.94
PBM binding z-score [9]: -0.145
PBM binding z-score [10]: 3.97

ACTTACGGGTCAACGAGGTTGTAGCACGCGTATA
PBM binding z-score [1]: 3.1
PBM binding z-score [2]: 3.83
PBM binding z-score [3]: 2.28
PBM binding z-score [4]: 1.73
PBM binding z-score [5]: 3.47
PBM binding z-score [6]: 4.95
PBM binding z-score [7]: 1.29
PBM binding z-score [8]: 5.07
PBM binding z-score [9]: 0.713
PBM binding z-score [10]: 4.04

CCAGACAGGTGAGAGGTAACTCAGTCTGGTACGC
PBM binding z-score [1]: 1.59
PBM binding z-score [2]: 1.87
PBM binding z-score [3]: -0.562
PBM binding z-score [4]: -0.501
PBM binding z-score [5]: 0.989
PBM binding z-score [6]: -0.00466
PBM binding z-score [7]: -0.224
PBM binding z-score [8]: 0.194
PBM binding z-score [9]: 0.0236
PBM binding z-score [10]: 0.78

CAAACTAGGTCACGAAAGGTCCAAGTCGAATGAC
PBM binding z-score [1]: 8.4
PBM binding z-score [2]: 9.01
PBM binding z-score [3]: 1.98
PBM binding z-score [4]: 0.788
PBM binding z-score [5]: 2.59
PBM binding z-score [6]: 3.32
PBM binding z-score [7]: 0.339
PBM binding z-score [8]: 3.32
PBM binding z-score [9]: 1
PBM binding z-score [10]: 4.51

TCTCGGAGGACACGCAAGGTCAGAGCTCGACATC
PBM binding z-score [1]: 1.62
PBM binding z-score [2]: 1.03
PBM binding z-score [3]: -0.531
PBM binding z-score [4]: -0.649
PBM binding z-score [5]: 0.657
PBM binding z-score [6]: 2.67
PBM binding z-score [7]: 0.389
PBM binding z-score [8]: 2.61
PBM binding z-score [9]: 0.379
PBM binding z-score [10]: 3.4

AGTATTAGTTGAGACGAGGGCAACCGATAGGTTG
PBM binding z-score [1]: -0.068
PBM binding z-score [2]: 0.769
PBM binding z-score [3]: 0.458
PBM binding z-score [4]: 0.336
PBM binding z-score [5]: 0.923
PBM binding z-score [6]: 1.63
PBM binding z-score [7]: 0.87
PBM binding z-score [8]: 1.01
PBM binding z-score [9]: 1.25
PBM binding z-score [10]: 1.2
